According to the antibiotic and cytotoxicity screens of Wong et al. (2023):
Among all 39,000 compounds or so, about 3,300 (8.5%) were called active. For the sample, actives were picked, then their nearest neighbours and some compounds at random.

What follows are molecules tested on HepG2 (assay: cytotoxicity call (relative viability < 0.9)). Settings: 10 µM.

Structure (SMILES) | cytotoxicity call
CN(C)CC(=O)N1CC(=O)N2[C@H](CO)[C@@H](c3ccc(C#Cc4cccnc4)cc3)[C@@H]2C1 | inactive
Cc1ccccc1S(=O)(=O)N1C[C@H](O)COC[C@H]2O[C@@H](CC(=O)NCCc3ccccc3)CC[C@@H]21 | inactive
COc1ccc2c3c(n(c2c1)C)[C@H](CO)N(C[C@]13CN(C1)C(=O)C1CC1)C(=O)CN1CCOCC1 | inactive
C[C@@H]1CN([C@H](C)CO)C(=O)c2cc(NS(C)(=O)=O)ccc2O[C@@H]1CN(C)S(=O)(=O)c1ccc(F)cc1 | inactive
CN1C(=O)c2cc(NC(=O)C3CCOCC3)ccc2OC[C@@H]2O[C@@H](CC(=O)NCCc3ccncc3)CC[C@@H]21 | inactive
COc1ccc(S(=O)(=O)N(C)C[C@@H]2Oc3ccc(NC(=O)Nc4cccc5ccccc45)cc3C(=O)N([C@H](C)CO)C[C@@H]2C)cc1 | inactive
C[C@H]1CN([C@@H](C)CO)C(=O)c2cc(NS(=O)(=O)c3cccs3)ccc2O[C@@H]1CN(C)C(=O)Nc1cccc2ccccc12 | inactive
CCCN(C)C[C@@H]1OCCCC[C@H](C)Oc2ccc(NC(=O)Nc3ccc(F)cc3)cc2C(=O)N([C@@H](C)CO)C[C@@H]1C | inactive
C[C@@H]1COCCS(=O)(=O)N1C | inactive
CC(C)NC(=O)Nc1ccc2c(c1)CC(=O)N([C@@H](C)CO)C[C@@H](C)[C@@H](CN(C)Cc1ccc(-c3ccccc3)cc1)O2 | inactive
O=C(O)c1ccc(OC[C@@H](O)CO[C@H](COc2ccc(C(=O)O)cc2)Cn2c3ccccc3c3ccccc32)cc1 | inactive
COc1ccc(NC(=O)Nc2ccc3c(c2)C(=O)N([C@H](C)CO)C[C@H](C)[C@@H](CN(C)Cc2ccc(Oc4ccccc4)cc2)O3)cc1 | active
CCCNC(=O)N[C@@H]1CC[C@H](CC(=O)N2CCN(C)CC2)O[C@H]1CO | inactive
C[C@@H]1CN([C@@H](C)CO)C(=O)c2cccc(NC(=O)CCCCCC(=O)Nc3ccccc3N)c2O[C@H]1CN(C)C(=O)Nc1ccc(C(F)(F)F)cc1 | inactive
C[C@H]1CN([C@@H](C)CO)C(=O)c2cccc(NC(=O)CCCCCC(=O)Nc3ccccc3N)c2O[C@@H]1CN(C)C(=O)Nc1ccc(C(F)(F)F)cc1 | inactive
O=C(C[C@@H]1C=C[C@H](NC(=O)c2cccc(F)c2)[C@@H](CO)O1)NCCN1CCCC1 | inactive
COc1ccc(S(=O)(=O)N(C)C[C@@H]2Oc3ccc(NS(=O)(=O)c4ccc(F)cc4)cc3C(=O)N([C@@H](C)CO)C[C@H]2C)cc1 | inactive
C[C@@H]1CN([C@@H](C)CO)C(=O)c2cc(NC(=O)Nc3ccc(F)cc3)ccc2O[C@@H]1CN(C)Cc1ccc(Cl)c(Cl)c1 | active
Clc1ccc(C(c2ccc(Cl)cc2)[n+]2ccn(C[C@@H](OCc3ccc(Cl)cc3Cl)c3ccc(Cl)cc3Cl)c2)cc1 | active
C[C@@H]1CCCCO[C@@H](CN(C)C(=O)Cc2ccccc2)[C@H](C)CN([C@@H](C)CO)C(=O)c2cc(NS(=O)(=O)c3cccs3)ccc2O1 | inactive

Structure (SMILES) | cytotoxicity call
O=C(O)Cn1c(=O)oc2ccccc21 | inactive
O=C(Nc1ccccc1)Nc1ccc(Nc2ccccc2)cc1 | active
O=C(C[C@H]1C=C[C@H](NC(=O)c2cnccn2)[C@H](CO)O1)NCc1ccccc1F | inactive
CO[C@H]1CN(C)C(=O)c2cc(NC(=O)CC(F)(F)F)ccc2OC[C@H](C)N(C(=O)C2CCOCC2)C[C@@H]1C | inactive
Cc1noc(C)c1S(=O)(=O)Nc1ccc2c(c1)C(=O)N([C@H](C)CO)C[C@H](C)[C@H](CN(C)C(=O)Nc1ccccc1)OCCCC[C@H](C)O2 | inactive
O=C(C[C@@H]1CC[C@@H]2[C@H](COC[C@@H](O)CN2S(=O)(=O)c2ccccc2)O1)NCCN1CCCC1 | inactive
COc1ccc(C#Cc2cnc3c(c2)C(=O)N([C@H](C)CO)C[C@H](C)[C@@H](CN(C)C(=O)CN(C)C)O3)cc1 | inactive
Cc1ccc(S(=O)(=O)Nc2ccc3c(c2)C(=O)N([C@H](C)CO)C[C@@H](C)[C@@H](CN(C)Cc2ccc(-c4ccccc4)cc2)O3)cc1 | active
Cc1n[nH]c(NCc2ccco2)nc1=O | inactive
COc1ccc(CN(C)C[C@H]2Oc3c(NC(=O)c4ccc(-c5nccs5)cc4)cccc3C(=O)N([C@@H](C)CO)C[C@H]2C)cc1 | inactive
C[C@H]1CCCCO[C@@H](CN(C)S(=O)(=O)c2ccc(F)cc2)[C@@H](C)CN([C@@H](C)CO)C(=O)c2cc(NC(=O)Nc3cccc4ccccc34)ccc2O1 | inactive
C[C@H]1CN([C@@H](C)CO)S(=O)(=O)c2ccc(C#Cc3cccnc3)cc2O[C@H]1CN(C)CC1CCOCC1 | inactive
COc1ccc(S(=O)(=O)Nc2ccc3c(c2)C(=O)N([C@@H](C)CO)C[C@@H](C)[C@H](CN(C)CC2CCCCC2)OCCCC[C@@H](C)O3)cc1 | inactive
C[C@@H]1CN([C@H](C)CO)C(=O)c2cc(C3=CCCCC3)cnc2O[C@@H]1CN(C)C(=O)CN1CCOCC1 | inactive
C[C@@H]1CN([C@H](C)CO)S(=O)(=O)c2ccc(-c3ccc(C(=O)N(C)C)cc3)cc2O[C@H]1CN(C)C(=O)Cc1ccccn1 | inactive
COc1ccccc1S(=O)(=O)N(C)C[C@@H]1OCc2cn(nn2)CCCC(=O)N([C@H](C)CO)C[C@H]1C | inactive
COc1ccc([Si](C)(C)[C@@H]2[C@@H](CCn3cc(CCO)nn3)O[C@]3(C(=O)N(C)c4ccccc43)[C@H]2C)cc1 | inactive
O=C1CN(S(=O)(=O)Cc2ccccc2)C[C@H]2[C@@H](c3ccc(C#Cc4ccc(F)cc4)cc3)[C@@H](CO)N12 | inactive
Cc1noc(C)c1NC(=O)Nc1ccc2c(c1)C(=O)N([C@H](C)CO)C[C@H](C)[C@H](CN(C)C(=O)c1ccccc1)OCCCC[C@@H](C)O2 | inactive
C[C@@H]1CN([C@H](C)CO)C(=O)c2cc(NC(=O)CCC(F)(F)F)ccc2O[C@H]1CN(C)Cc1ccc(C(=O)Nc2ccccc2N)cc1 | inactive
